Binding signal data for 42 sequences are collected here from paper PMC7819943, “Rice protein-binding microarrays: a tool to detect cis-acting elements near promoter regions in rice”.

Over roughly 68,000 sequences, “fluorescence intensity (a.u.)” has its median near 9,100; the highest 2% begin near 16,000. The sample holds the highest values, similar sequences and a random draw of the others, so the mix is not that of the screen.

OsWRKY34, sequence (Q0JBA9 entry or part of it): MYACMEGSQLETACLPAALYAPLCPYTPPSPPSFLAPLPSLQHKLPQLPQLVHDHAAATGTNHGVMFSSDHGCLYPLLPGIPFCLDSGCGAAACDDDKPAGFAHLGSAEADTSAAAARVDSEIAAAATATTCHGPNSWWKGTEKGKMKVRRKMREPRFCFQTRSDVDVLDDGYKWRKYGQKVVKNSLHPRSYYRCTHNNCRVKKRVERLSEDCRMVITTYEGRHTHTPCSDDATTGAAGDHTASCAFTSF

In this assay the target is OsWRKY34 (Oryza sativa, UniProt Q0JBA9 1-250). Kind of assay: protein-binding microarray (RPBM); PBS, 2% BSA, 51.3 ng/ul salmon testes DNA, 50 uM zinc acetate, 200 nM TF, 25 C, 1 h; high values mean tight binding. The following applies: protein: recombinant; tags: N-terminal polyhistidine and DsRed monomer fusion (pET32a); label: CyDye5-dUTP incorporated in the synthesized complementary strand; 3' TTTTT single-stranded linker to array surface; dsDNA, one strand shown. The gist of the method:
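A custom Agilent array was converted to double-stranded form by primer extension with Cy5-dUTP and blocked with 2% BSA. Protein at 200 nM in PBS with 2% BSA, salmon testes DNA and 50 µM zinc acetate was applied for 1 h at 25 °C, followed by washing. The proteins were polyhistidine–DsRed N-terminal fusions of transcription factors, expressed in E. coli BL21-CodonPlus and Ni–NTA-purified. The binding signal is per-feature fluorescence intensity (arbitrary units) from an Axon 4000B scanner.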
Regarding “ATTATATGCTAATTACTTTCTCGTTTTACGTACACCAACTCGGAGTCACCTAGTGCAG”, the binding signal is 8420 fluorescence intensity (a.u.).

Turning to “TTTCATTTTTTTTTACCACCTCACCTTCTGTGTTTCTTTTCGGAGTCACCTAGTGCAG”, the binding signal is 9040 fluorescence intensity (a.u.).

As to “TTGGTCAAAGTCAAACTGCTTTAAGTTTGACCAAGTTTGTCGGAGTCACCTAGTGCAG”, the binding signal is 21500 fluorescence intensity (a.u.).

Regarding “TTTGGTCAAAGTCAAACTGCTTCTAGTTTGACTAAATTTACGGAGTCACCTAGTGCAG”, the binding signal was 17800 fluorescence intensity (a.u.).

With “TAAAGTCAAACTGTTTTTTTAAGTTTGACCAAGCTTTTGACGGAGTCACCTAGTGCAG”, the binding signal was 10400 fluorescence intensity (a.u.).

As for “ATTTTGGTCAAATTTAAACTAATCTAAGTTTGACTAATTTCGGAGTCACCTAGTGCAG”, the binding signal is 8610 fluorescence intensity (a.u.).

As to “TTGACTTTGTTTAAAGTCAAACTGCTTCAAGTTTGACTAACGGAGTCACCTAGTGCAG”, the binding signal is 9550 fluorescence intensity (a.u.).

With “AAGCTTTGACTTTTTTTTGTCAAATTTTTTAAGTTTGATTCGGAGTCACCTAGTGCAG”, the binding signal was 20400 fluorescence intensity (a.u.).

Consider “TTTTGTCATTGTCAAATTTTGATAAGTTTGTCAAAATTTTCGGAGTCACCTAGTGCAG”, for which the binding signal is 9080 fluorescence intensity (a.u.).

Regarding “TGCATTTCAATTCAAATTTAAGTTGATTCGTTGACTTGTTCGGAGTCACCTAGTGCAG”, the binding signal was 10100 fluorescence intensity (a.u.).

Take “AAACTTGAAGAAATTTGACTTTAGCTAAAGTCAAAACATCCGGAGTCACCTAGTGCAG”: the binding signal was 10600 fluorescence intensity (a.u.).

Regarding “ATTTAAAATAGTTTGACTTTGACCAAAGTCAAAACATCTTCGGAGTCACCTAGTGCAG”, the binding signal was 13500 fluorescence intensity (a.u.).

For the sequence “AGATGTTTTGACTTTAGTCAAAGTCAAACTGCTTTAAGTTCGGAGTCACCTAGTGCAG”, the binding signal is 11800 fluorescence intensity (a.u.).

Consider “AAATTTGAAGTAGTTTGACTTTGACCAAAGTCAAAACATCCGGAGTCACCTAGTGCAG”, for which the binding signal is 17600 fluorescence intensity (a.u.).

With “AAACTACCATGGGACTTATATTGCTCCGGTTTTGATAGTTCGGAGTCACCTAGTGCAG”, the binding signal was 8480 fluorescence intensity (a.u.).

Consider “TTCCACAGAGTCAAGTCCACAGAACGTATGCTCCATGTTCCGGAGTCACCTAGTGCAG”, for which the binding signal was 8160 fluorescence intensity (a.u.).

For the sequence “GGCTGCCTGTGCATGGGAGGCGATGTGAGGGTGGGCAGGGCGGAGTCACCTAGTGCAG”, the binding signal was 9440 fluorescence intensity (a.u.).

For “ACTCACGCTTTAACACCAGGAATCTTATCTCTATCTCATCCGGAGTCACCTAGTGCAG”, the binding signal is 8460 fluorescence intensity (a.u.).

Consider “ATTGGGCTGGAATGAGATTCACGGGAGGGTAACTGGCGGTCGGAGTCACCTAGTGCAG”, for which the binding signal is 12300 fluorescence intensity (a.u.).

Consider “TTCAAATTGTTGCTGCTCTGTGCTAGCCTTTTCATATTGACGGAGTCACCTAGTGCAG”, for which the binding signal was 9110 fluorescence intensity (a.u.).

With “ACACTTTGACTCTTTGATTTAGTAAGCTCGAGTTTATTTTCGGAGTCACCTAGTGCAG”, the binding signal is 9030 fluorescence intensity (a.u.).

Regarding “TAAGTTGTTTGACTTTTTTTCTAGTCAAACTTGTCTGAGTCGGAGTCACCTAGTGCAG”, the binding signal is 17000 fluorescence intensity (a.u.).

Consider “CACTTTATTTTTGAAAATTCGGGTGGGTAAGCTGGTGACTCGGAGTCACCTAGTGCAG”, for which the binding signal was 19200 fluorescence intensity (a.u.).

As to “CGTGGTAATTTTTATTGGTAAGTGGTGGTGAAGTGGGTGACGGAGTCACCTAGTGCAG”, the binding signal was 8300 fluorescence intensity (a.u.).

As to “CTTTGGTCAAAGTCAAATTGTTTTAAGTTTGACCAAGTTTCGGAGTCACCTAGTGCAG”, the binding signal was 19600 fluorescence intensity (a.u.).

For the sequence “ATATTATAAGTTGTTTTGACTTTTTGCTAGTCAAACTTATCGGAGTCACCTAGTGCAG”, the binding signal is 14200 fluorescence intensity (a.u.).

Take “ATTTTTTTTCTAGTCAAACTTTGTTAAGTTTGACCAAAATCGGAGTCACCTAGTGCAG”: the binding signal is 9790 fluorescence intensity (a.u.).

Regarding “GCAGTTTAACTTTGACCAAAGTCAAAATATTTTATAATTTCGGAGTCACCTAGTGCAG”, the binding signal is 8930 fluorescence intensity (a.u.).

Consider “ATAAGATATTTTTGACTTTGGTCAAAGTCAAATTGTTTCACGGAGTCACCTAGTGCAG”, for which the binding signal was 15300 fluorescence intensity (a.u.).

Consider “TGGCTGCCGGACTTGGGAGGGACACTGGGTTGGTTGTGGGCGGAGTCACCTAGTGCAG”, for which the binding signal was 9440 fluorescence intensity (a.u.).

Consider “AGTCTGGATTCTTGGAGGTCAACTTTGGTCAACGGTGGGGCGGAGTCACCTAGTGCAG”, for which the binding signal is 14200 fluorescence intensity (a.u.).

On to “CTTTCCTGTACTATTTTACTGTCCGATTTACAACATGTGACGGAGTCACCTAGTGCAG”, for which the binding signal is 12900 fluorescence intensity (a.u.).

For the sequence “AACTTGGTGGGTTTGGTTTTGCTCTTTCTGTTGACCAAGCCGGAGTCACCTAGTGCAG”, the binding signal was 12000 fluorescence intensity (a.u.).

For the sequence “AGACGTATTCCTGTATCCGCCTATCCGTATCTTGGTATCACGGAGTCACCTAGTGCAG”, the binding signal was 8300 fluorescence intensity (a.u.).

As for “ACCTAGATCCACCTCGTTAGTTTATTTTGTGAGAGTGCTCCGGAGTCACCTAGTGCAG”, the binding signal is 9140 fluorescence intensity (a.u.).

Take “CTCGTATAGTTAGCTTGGAGGACTGAGCTTTGTGGGTGGGCGGAGTCACCTAGTGCAG”: the binding signal is 8880 fluorescence intensity (a.u.).

“TTCTTATTCTGTCGGTTGTGTGGTGGCAGGGCAGTTAATTCGGAGTCACCTAGTGCAG”: the binding signal was 8630 fluorescence intensity (a.u.).

On to “CAGTCTGTCTTGGTCTCTTTGTTCAGTCATGGTCTCTCTTCGGAGTCACCTAGTGCAG”, for which the binding signal is 19000 fluorescence intensity (a.u.).

With “CTTGGGTTGGGCGGGAACTTGGGGAGGAATTATGGACTATCGGAGTCACCTAGTGCAG”, the binding signal was 16800 fluorescence intensity (a.u.).

With “GGGGCGATTTTTTTTTTTTTTTAGAATTGCGAGATAGGGGCGGAGTCACCTAGTGCAG”, the binding signal is 10700 fluorescence intensity (a.u.).

On to “CCACTTGTACATATACAACTTGTTTTGTGGGGAGGGGTGTCGGAGTCACCTAGTGCAG”, for which the binding signal is 12700 fluorescence intensity (a.u.).

As to “TTCCACACAATGTGCTAAAAGTTTGACTTTTACACGTCCACGGAGTCACCTAGTGCAG”, the binding signal is 14500 fluorescence intensity (a.u.).
